# The campaign covered roughly 39,000 compounds. About 3,300 (8.5%) were called active. The entries come from a sample that favours actives as a whole.
# Tested on: HepG2
# Assay: cytotoxicity call (relative viability < 0.9)
# Details: 10 µM
row,SMILES,cytotoxicity call
1,Cc1cccc(NC(=O)CN2C(=O)CNC2=O)c1,inactive
2,C[C@@H]1CN([C@@H](C)CO)C(=O)Cc2cc(NC(=O)CCC(F)(F)F)ccc2O[C@@H]1CN(C)Cc1ccc(Cl)c(Cl)c1,active
3,COC(=O)c1c(C(=O)OC)c2n(c(=O)c1-c1ccccc1)[C@@H]1c3ccccc3O[C@@](CO)([C@@H]1CO)N2C,inactive
4,COc1ccc(S(=O)(=O)N(C)C[C@@H]2OCCCC[C@H](C)Oc3ccc(NC(=O)NC4CCCCC4)cc3C(=O)N([C@H](C)CO)C[C@H]2C)cc1,inactive
5,O=C(C[C@@H]1C[C@H]2c3cc(NC(=O)Cc4ccncc4)ccc3O[C@H]2[C@H](CO)O1)NCCN1CCCCC1,inactive
6,COc1ccc(C(=O)NC(CO)(CO)CO)cc1OC,inactive
7,C[C@H]1CN([C@@H](C)CO)C(=O)Cc2cc(NC(=O)CCCCCC(=O)Nc3ccccc3N)ccc2O[C@@H]1CN(C)Cc1ccc(Oc2ccccc2)cc1,inactive
8,O=C(O)Cn1nc2ccccc2n1,inactive
9,C[C@@H]1CCCCO[C@H](CN(C)S(=O)(=O)c2ccc(F)cc2)[C@H](C)CN([C@@H](C)CO)C(=O)c2cc(NC(=O)Nc3ccc(C(F)(F)F)cc3)ccc2O1,active
10,COc1ccc([Si](C)(C)[C@@H]2[C@@H](CCn3cc(CCO)nn3)O[C@]3(C(=O)N(Cc4ccc(N5C(=O)c6cccc7cccc5c67)cc4)c4ccccc43)[C@H]2C)cc1,active
11,C[C@@H]1CCCCO[C@H](CN(C)Cc2ccc(Cl)c(Cl)c2)[C@H](C)CN([C@H](C)CO)C(=O)c2cc(NC(=O)CCC(F)(F)F)ccc2O1,active
12,COc1ccc(S(=O)(=O)N(C)C[C@@H]2OCCCC[C@H](C)Oc3ccc(NC(=O)Nc4c(C)noc4C)cc3C(=O)N([C@@H](C)CO)C[C@@H]2C)cc1,inactive
13,Cc1noc(C)c1NC(=O)N[C@@H]1CC[C@H](CC(=O)NCCCN(C)C)O[C@@H]1CO,inactive
14,Cc1nc(N)sc1-c1ccnc(Nc2ccc(N3CCOCC3)cc2)n1,active
15,COc1ccc(NC(=O)N(C)C[C@@H]2OCCCC[C@H](C)Oc3ccc(NS(=O)(=O)c4c(C)noc4C)cc3C(=O)N([C@@H](C)CO)C[C@@H]2C)cc1,inactive
16,CO[C@H]1CN(C)C(=O)c2cc(NC(=O)Nc3cccc(F)c3)ccc2OC[C@H](C)N(C(=O)Nc2c(C)noc2C)C[C@H]1C,inactive
17,Cc1cc2cc3c(C)cc(=O)oc3c(C)c2o1,inactive
18,C[C@@H]1CCCCO[C@H](CN(C)S(=O)(=O)c2cn(C)cn2)[C@H](C)CN([C@@H](C)CO)C(=O)c2cc(NC(=O)CCCN(C)C)ccc2O1,inactive
19,C[C@H]1CN([C@@H](C)CO)C(=O)c2cc(NC(=O)C3CC3)ccc2O[C@H]1CN(C)Cc1ccc(-c2ccccc2)cc1,inactive
20,C[C@@H]1CN([C@H](C)CO)C(=O)c2cc(NC(=O)NC3CCCCC3)ccc2O[C@@H](C)CCCCO[C@@H]1CN(C)Cc1ccc(Cl)c(Cl)c1,inactive
21,C[C@@H]1CN([C@H](C)CO)C(=O)c2cccc(NS(=O)(=O)c3cccs3)c2O[C@@H]1CN(C)S(=O)(=O)c1cccs1,inactive
22,Cc1noc(C)c1NC(=O)Nc1ccc2c(c1)CC(=O)N([C@@H](C)CO)C[C@@H](C)[C@H](CN(C)Cc1ccc(C(F)(F)F)cc1)O2,inactive
23,O=C(O)CN1CCOC1=O,inactive
24,C[C@H]1CN([C@@H](C)CO)C(=O)c2cc(NC(=O)Nc3ccc(C(F)(F)F)cc3)ccc2O[C@H]1CN(C)S(=O)(=O)c1ccc(Cl)cc1,inactive

row,SMILES,cytotoxicity call
1,C[C@@H]1CN([C@@H](C)CO)C(=O)c2cc(NC(=O)Cc3cn(C)c4ccccc34)ccc2O[C@@H]1CN(C)C(=O)Nc1cccc2ccccc12,active
2,C[C@H]1CN([C@@H](C)CO)C(=O)Cc2cc(NC(=O)C3CC3)ccc2O[C@H]1CN(C)S(=O)(=O)c1ccc(Cl)cc1,active
3,C[C@H](CO)N1C[C@H](C)[C@@H](CN(C)S(=O)(=O)c2cn(C)cn2)Oc2ncc(C3=CCCC3)cc2C1=O,inactive
4,Cc1ccc(S(=O)(=O)N(C)C[C@@H]2OCCCC[C@@H](C)Oc3ccc(NC(=O)NC4CCCCC4)cc3C(=O)N([C@H](C)CO)C[C@@H]2C)cc1,inactive
5,CC[C@@H](C)[C@H]1O[C@@]2(CC[C@@H]1C)C[C@H]1C[C@@H](CC=C(C)[C@@H](O[C@H]3C[C@@H](OC)[C@@H](O[C@H]4C[C@@H](OC)[C@@H](O)[C@@H](C)O4)[C@@H](C)O3)[C@@H](C)C=CC=C3CO[C@H]4[C@@H](O)C(C)=C[C@@H](C(=O)O1)[C@]34O)O2.CO[C@H]1C[C@@H](O[C@@H]2[C@@H](OC)C[C@@H](O[C@@H]3C(C)=CC[C@@H]4C[C@@H](C[C@@]5(CC[C@@H](C)[C@H](C(C)C)O5)O4)OC(=O)[C@@H]4C=C(C)[C@H](O)[C@@H]5OCC(=CC=C[C@@H]3C)[C@@]45O)O[C@@H]2C)O[C@@H](C)[C@@H]1O,active
6,O=C(O)[C@@H](O)Cc1ccc(O)c(O)c1,inactive
7,C[C@H]1CCCCO[C@H](CN(C)C(=O)Nc2cccc3ccccc23)[C@@H](C)CN([C@@H](C)CO)C(=O)c2cc(NS(=O)(=O)c3cn(C)cn3)ccc2O1,inactive
8,CO[C@H]1O[C@H](CO)[C@@H](OC(=O)Nc2ccccc2-c2ccccc2)[C@H](OC(=O)Nc2ccc3c(c2)OCO3)[C@@H]1OC(=O)Nc1ccc2c(c1)OCO2,inactive
9,O=C(C[C@@H]1C[C@@H]2c3cc(NS(=O)(=O)c4ccc(F)cc4)ccc3O[C@@H]2[C@H](CO)O1)NCCc1ccccc1,inactive
10,C[C@H]1CN([C@@H](C)CO)C(=O)Cc2cc(NC(=O)Cc3cn(C)c4ccccc34)ccc2O[C@@H]1CN(C)S(C)(=O)=O,inactive
11,C[C@H](CO)N1C[C@H](C)[C@H](CN(C)CC2CCCCC2)Oc2ccc(NC(=O)Nc3ccc(C(F)(F)F)cc3)cc2CC1=O,active
12,COc1ccc(S(=O)(=O)N(C)C[C@@H]2Oc3c(NC(=O)Nc4c(C)noc4C)cccc3C(=O)N([C@H](C)CO)C[C@H]2C)cc1,inactive
13,O=C(O)c1cc(N=Nc2ccc(S(=O)(=O)Nc3ccccn3)cc2)ccc1O,inactive
14,Cc1ccc(S(=O)(=O)N(C)C[C@@H]2OCCCC[C@H](C)Oc3ccc(NC(=O)c4ccccc4)cc3C(=O)N([C@H](C)CO)C[C@H]2C)cc1,active
15,C[C@H]1CN([C@@H](C)CO)C(=O)c2cc(NS(=O)(=O)c3ccc(F)cc3)ccc2O[C@H]1CN(C)Cc1ccc(Oc2ccccc2)cc1,inactive
16,C[C@@H]1CCCCO[C@H](CN(C)C(=O)Nc2cccc3ccccc23)[C@H](C)CN([C@@H](C)CO)C(=O)c2cc(NC(=O)Cc3ccccc3)ccc2O1,inactive
17,O=c1oc2ccccc2c(O)c1Cc1c(O)c2ccccc2oc1=O,inactive
18,COc1ccc(S(=O)(=O)Nc2ccc3c(c2)C(=O)N([C@@H](C)CO)C[C@@H](C)[C@@H](CN(C)C(=O)Nc2ccc(C(F)(F)F)cc2)OCCCC[C@H](C)O3)cc1,inactive
19,C[C@H]1CN([C@@H](C)CO)C(=O)Cc2cc(NC(=O)c3ccncc3)ccc2O[C@@H]1CN(C)S(=O)(=O)c1ccccc1,inactive
20,CCCNC(=O)Nc1ccc2c(c1)C(=O)N(C)C[C@@H](OC)[C@@H](C)CN(Cc1ccc(-c3ccccn3)cc1)[C@@H](C)CO2,inactive
21,C[C@@H]1CCCCO[C@@H](CN(C)C(=O)Nc2ccccc2)[C@@H](C)CN([C@H](C)CO)C(=O)c2cc(NS(=O)(=O)c3cccs3)ccc2O1,inactive
22,COc1cccnc1N,inactive
23,C[C@@H]1CN([C@@H](C)CO)C(=O)Cc2cc(NC(=O)Nc3cccc4ccccc34)ccc2O[C@H]1CN(C)Cc1ccc(Oc2ccccc2)cc1,inactive
24,Cc1ccc(S(=O)(=O)Nc2ccc3c(c2)C(=O)N([C@@H](C)CO)C[C@H](C)[C@@H](CN(C)C(=O)Cc2ccccc2)OCCCC[C@H](C)O3)cc1,inactive

row,SMILES,cytotoxicity call
1,C/C=C1\NC(=O)[C@H]2CSSCC/C=C/[C@H](CC(=O)N[C@H](C(C)C)C(=O)N2)OC(=O)[C@H](C(C)C)NC1=O,active
2,C[C@@H]1CN([C@H](C)CO)C(=O)c2cc(NC(=O)Nc3ccc(C(F)(F)F)cc3)ccc2O[C@H]1CN(C)Cc1ccc2c(c1)OCO2,inactive
3,COc1ccc2nc(Cl)sc2c1,inactive
4,O=C(O)c1cc2cc(F)ccc2s1,inactive
5,CC(C)NC(=O)Nc1ccc2c(c1)C(=O)N([C@H](C)CO)C[C@@H](C)[C@@H](CN(C)S(=O)(=O)c1ccc(Cl)cc1)O2,inactive
6,C[C@@H]1CCCCO[C@H](CN(C)S(=O)(=O)c2cn(C)cn2)[C@@H](C)CN([C@H](C)CO)C(=O)c2cc(N(C)C)ccc2O1,inactive
7,C[C@H](CO)N1C[C@H](C)[C@H](CN(C)S(=O)(=O)c2ccc(F)cc2)Oc2ccc(NS(=O)(=O)c3ccccc3)cc2C1=O,inactive
8,CCCN(C)C[C@H]1OCCCC[C@H](C)Oc2ccc(NC(=O)Nc3ccc(C(F)(F)F)cc3)cc2C(=O)N([C@@H](C)CO)C[C@H]1C,active
9,CC(C)NC(=O)Nc1ccc2c(c1)CC(=O)N([C@H](C)CO)C[C@H](C)[C@H](CN(C)Cc1ccc(C(=O)O)cc1)O2,inactive
10,C[C@@H]1CCCCO[C@@H](CN(C)C(=O)NC2CCCCC2)[C@H](C)CN([C@@H](C)CO)C(=O)c2cc(NC(=O)Nc3cccc4ccccc34)ccc2O1,inactive
11,CC1(C)CCC2(C(=O)O)CCC3(C)C(=CCC4C5(C)CCC(O)C(C)(C)C5CCC43C)C2C1 (stereo unspecified),inactive
12,C[C@@H]1CN([C@H](C)CO)C(=O)Cc2cc(NC(=O)c3ccncc3)ccc2O[C@H]1CN(C)Cc1ccc(C(=O)O)cc1,inactive
13,CN1C(=O)c2cc(NC(=O)c3ccno3)ccc2OC[C@H]2O[C@@H](CC(=O)NC3Cc4ccccc4C3)CC[C@@H]21,inactive
14,COc1ccc(NC(=O)Nc2cccc3c2O[C@H](CN(C)C(=O)Nc2cccc4ccccc24)[C@H](C)CN([C@H](C)CO)C3=O)cc1,active
15,O[C@H]1[C@H](O)[C@@H](O)[C@H](O)[C@@H](O)[C@H]1O,inactive
16,NCc1ccncc1,inactive
17,Cc1noc(C)c1NC(=O)Nc1ccc2c(c1)C(=O)N([C@H](C)CO)C[C@@H](C)[C@H](CN(C)Cc1ccc(C(F)(F)F)cc1)OCCCC[C@@H](C)O2,inactive
18,CCc1nc2ccc(C(=O)Nc3ccc4c(c3)OCC(=O)N4)cn2c1N(CC)Cc1cccc(Br)c1,inactive
19,C[C@H](CO)N1C[C@H](C)[C@H](CN(C)C(=O)CCC(F)(F)F)OCc2ccccc2-c2c(n(C)c3ccccc23)C1=O,inactive
20,C[C@H]1CN([C@@H](C)CO)C(=O)Cc2cc(NC(=O)Nc3cc(Cl)cc(Cl)c3)ccc2O[C@H]1CN(C)S(=O)(=O)c1ccc(Oc2ccccc2)cc1,active
21,CC(C)NC(=O)Nc1cccc2c1O[C@H](CN(C)Cc1ccc3c(c1)OCO3)[C@@H](C)CN([C@@H](C)CO)C2=O,inactive
22,S=C1NCNCN1,inactive
23,C[C@H](CO)N1C[C@H](C)[C@H](CN(C)C(=O)Nc2ccc(C(F)(F)F)cc2)Oc2c(NC(=O)Nc3ccc(C(F)(F)F)cc3)cccc2C1=O,active

# — the antibiotic and cytotoxicity screens of Wong et al. (2023)
